This passage reports growth results from PubChem BioAssay (NCI).

Compounds without any hit were thinned out: in the full panel of roughly 83,000, 20% have a hit.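 Plates (96-well) were seeded with cells, treated with compound at one concentration, and incubated for 48 hours before percent growth was determined.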 Values without a mark were called inactive. Active and inactive are the calls of the source. How the source made its calls: active means growth percent below 10; inactive means the rest.

Among the test systems are HCT-15 colon; HT29 colon; SNB-19 CNS; U251 CNS; PC-3 prostate; SK-MEL-5 melanoma; UACC-62 melanoma; LOX IMVI melanoma; SK-MEL-28 melanoma; SK-MEL-2 melanoma; EKVX NSCLC; SN12C renal; UO-31 renal; TK-10 renal; ACHN renal; CAKI-1 renal; A498 renal; CCRF-CEM leukemia; MOLT-4 leukemia.
Holding throughout (test): NCI-60 one-dose screen, 48 h (100 = growth as untreated, 0 = no growth, -100 = all killed)
Conditions in all cases: 10 µM unless noted

With `COc1cccc(-c2cn3c(ccc4ccccc43)n2)c1`, the growth with HCT-15 colon was 21.9%; with HT29 colon, 20.1%; in the experiment on SNB-19 CNS, 38.3%; in the experiment on U251 CNS, 38.4%; with PC-3 prostate it was 34.8%; in the experiment with SK-MEL-5 melanoma it was 9.42% (active). Also, the growth in the experiment with UACC-62 melanoma was 34.4%; in the experiment with LOX IMVI melanoma it was 31.6%; with SK-MEL-28 melanoma, 60%; in the experiment on SK-MEL-2 melanoma it was 22.1%; with EKVX NSCLC it was 20.8%; in the experiment with SN12C renal, 40.2%. For the same molecule, the growth with UO-31 renal was 37.2%; in the experiment with TK-10 renal it was 88.8%; in the experiment with ACHN renal, 40.1%; in the experiment with CAKI-1 renal, 32.4%; with A498 renal, -3.78% (active); in the experiment with CCRF-CEM leukemia it was 26.6%. In addition, the growth in the experiment with MOLT-4 leukemia is 48.7%.
`O=[N+]([O-])c1cccc(-c2nc3sccn3c2-c2ccnc(NCCNS(=O)(=O)c3ccc(C(F)(F)F)cc3)n2)c1`: the growth in the experiment with HCT-15 colon is 26.7%; with HT29 colon it was 40%; with SNB-19 CNS, 61.4%; in the experiment with U251 CNS, 51.4%; in the experiment with PC-3 prostate, 17%; in the experiment with SK-MEL-5 melanoma, -14% (active). The growth in the experiment with UACC-62 melanoma was 13.2%; with LOX IMVI melanoma, 30.4%; in the experiment on SK-MEL-28 melanoma it was 58.8%; in the experiment on SK-MEL-2 melanoma it was 26.9%; with EKVX NSCLC, 39.5%; with SN12C renal, 33%. Also, the growth is 17.3% with UO-31 renal; 57.9% with TK-10 renal; 22.5% with ACHN renal; 30.3% in the experiment with CAKI-1 renal; 36.6% in the experiment with A498 renal; 20.2% in the experiment with CCRF-CEM leukemia. Moreover, the growth in the experiment on MOLT-4 leukemia was 18.2%.
Consider `COc1cc(/C=C2\CN(C(=O)CCN3CCC(=NO)CC3)C/C(=C\c3cc(OC)c(OC)c(OC)c3)C2=O)cc(OC)c1OC`, for which the growth was -54.7% (active) with HCT-15 colon; -70% (active) in the experiment on HT29 colon; -90.1% (active) in the experiment with SNB-19 CNS; -68.6% (active) with U251 CNS; -54.3% (active) in the experiment with PC-3 prostate; -61.2% (active) in the experiment on SK-MEL-5 melanoma. Moreover, the growth was -70.7% (active) in the experiment on UACC-62 melanoma; -85.2% (active) in the experiment with LOX IMVI melanoma; -76.7% (active) in the experiment on SK-MEL-28 melanoma; -26.9% (active) in the experiment on SK-MEL-2 melanoma; -36.1% (active) in the experiment with EKVX NSCLC; -9.11% (active) in the experiment with SN12C renal. Further, the growth in the experiment on UO-31 renal is -96.2% (active); in the experiment with TK-10 renal it was -69.2% (active); in the experiment with ACHN renal, -44.2% (active); with CAKI-1 renal, -77.2% (active); in the experiment on A498 renal, -87.2% (active); in the experiment on CCRF-CEM leukemia, -37.3% (active). Besides, the growth with MOLT-4 leukemia was 2.41% (active).
Regarding `Brc1cccc(-c2nc(-c3ccc4c(c3)OCCO4)co2)c1`, the growth was 34.5% [25 µM] in the experiment on HCT-15 colon; 17.1% [25 µM] with HT29 colon; 63.1% [25 µM] in the experiment on SNB-19 CNS; 43.3% [25 µM] in the experiment with U251 CNS; 74% [25 µM] in the experiment on PC-3 prostate; 57.6% [25 µM] with SK-MEL-5 melanoma. Further, the growth in the experiment on UACC-62 melanoma was 44.6% [25 µM]; in the experiment with LOX IMVI melanoma, 45.4% [25 µM]; in the experiment with SK-MEL-28 melanoma, 72.9% [25 µM]; in the experiment with SK-MEL-2 melanoma, 37.6% [25 µM]; with EKVX NSCLC, 51.5% [25 µM]; with SN12C renal it was 54% [25 µM]. Also, the growth was 70% [25 µM] in the experiment on UO-31 renal; 84.7% [25 µM] with TK-10 renal; 85.4% [25 µM] with ACHN renal; 52.3% [25 µM] in the experiment on CAKI-1 renal; 23.5% [25 µM] with A498 renal; 51.6% [25 µM] in the experiment with CCRF-CEM leukemia. Further, in the experiment on MOLT-4 leukemia, the growth is 45.4% [25 µM].
In the case of `COc1cc(/C=N\NC(=O)CN2CCN(c3cc4c(cc3F)c(=O)c(C(=O)N/N=C/c3ccc(O)c(OC)c3)cn4C3CC3)CC2)ccc1O`, the growth is 97.2% with HCT-15 colon; 14.1% with HT29 colon; 55.5% in the experiment with SNB-19 CNS; 55.3% in the experiment on U251 CNS; 69.7% with PC-3 prostate; 56.8% with SK-MEL-5 melanoma. For the same molecule, the growth in the experiment with UACC-62 melanoma was 52.9%; in the experiment on LOX IMVI melanoma, 8.64% (active); in the experiment with SK-MEL-28 melanoma, 79.8%; with SK-MEL-2 melanoma, 68%; in the experiment with EKVX NSCLC it was 84.3%; in the experiment with SN12C renal, 53.4%. Moreover, the growth is 76.7% in the experiment on UO-31 renal; 91.7% in the experiment with TK-10 renal; 99.2% with ACHN renal; 82.8% with CAKI-1 renal; 85.3% with A498 renal; 18.9% in the experiment with CCRF-CEM leukemia. Further, the growth in the experiment on MOLT-4 leukemia is 5.76% (active).
`COc1cc(NCCCCCN=C(N)NC(N)=NC(C)C)c2ncccc2c1`: the growth is 110% with HCT-15 colon; 54.2% in the experiment on HT29 colon; 33.2% with SNB-19 CNS; 20.5% in the experiment on U251 CNS; 32.8% in the experiment with PC-3 prostate; 5.87% (active) in the experiment with SK-MEL-5 melanoma. The growth was 36.8% in the experiment with UACC-62 melanoma; 9.91% (active) with LOX IMVI melanoma; 60.1% with SK-MEL-28 melanoma; 20.1% in the experiment with SK-MEL-2 melanoma; 42.2% in the experiment on EKVX NSCLC; 25.9% in the experiment with SN12C renal. Moreover, the growth is 76.7% with UO-31 renal; 66.7% in the experiment with TK-10 renal; 105% in the experiment on ACHN renal; 100% in the experiment on CAKI-1 renal; 110% in the experiment on A498 renal; 25.3% in the experiment with CCRF-CEM leukemia. In the experiment on MOLT-4 leukemia, the growth is 27.9%.
Regarding `COc1ccc(C/C(C)=C(\c2ccc(OCCN3CCCCCC3)cc2)c2ccc(OC(=O)C3CCCCC3)cc2)cc1`, the growth in the experiment on HCT-15 colon is 38.7%; with HT29 colon, -31.8% (active); in the experiment with SNB-19 CNS, 63.3%; in the experiment on U251 CNS it was 44.1%; in the experiment on PC-3 prostate, 50.7%; with SK-MEL-5 melanoma it was 65.4%. The growth is 63.5% with UACC-62 melanoma; 66.8% with LOX IMVI melanoma; 66.9% in the experiment with SK-MEL-28 melanoma; 82.1% in the experiment on SK-MEL-2 melanoma; 83.5% in the experiment with EKVX NSCLC; 57.1% in the experiment with SN12C renal. Moreover, the growth with UO-31 renal was 38.6%; in the experiment on TK-10 renal it was 86.4%; in the experiment on ACHN renal, 80.8%; in the experiment with CAKI-1 renal, 86.7%; in the experiment with A498 renal it was 80.4%; in the experiment with CCRF-CEM leukemia, 49.7%. For the same molecule, the growth with MOLT-4 leukemia is 32.3%.
Turning to `O=C1/C(=C/c2ccc(Cl)c(Cl)c2)CN(C(=O)CCN2CCC(=NO)CC2)C/C1=C\c1ccc(Cl)c(Cl)c1`, the growth was -88.3% (active) in the experiment on HCT-15 colon; -85.9% (active) in the experiment on HT29 colon; -96% (active) with SNB-19 CNS; -93.4% (active) with U251 CNS; -71.2% (active) in the experiment with PC-3 prostate; -93.7% (active) with SK-MEL-5 melanoma. Also, the growth in the experiment on UACC-62 melanoma is -92.3% (active); with LOX IMVI melanoma, -90.6% (active); in the experiment with SK-MEL-28 melanoma it was -92% (active); in the experiment on SK-MEL-2 melanoma, -86.9% (active); in the experiment with EKVX NSCLC it was -85.1% (active); with SN12C renal, -97.3% (active). The growth in the experiment on UO-31 renal was -95.7% (active); with TK-10 renal it was -88.9% (active); in the experiment on ACHN renal, -98.4% (active); in the experiment with CAKI-1 renal it was -92.1% (active); with A498 renal it was -92% (active); in the experiment on CCRF-CEM leukemia it was -28.2% (active). In addition, the growth with MOLT-4 leukemia was -21.7% (active).
